# Assay results: PubChem BioAssay AID1159580 (chemical genetic matrix, 2015)
# The campaign covered roughly 5,500 compounds. About 2,000 (36%) were called active. Roughly 18% stayed inconclusive and do not appear here. This is one part of the list. Unmarked numbers belong to inactive results. Rule as the data show it: active = normalized growth mostly below about 0.91 (no sharp cut-off); inconclusive = no clear call, values can overlap the other calls; inactive = mostly above about 0.92.
# Experiment: chemical genetic growth profiling, strain panel (AID 1159580);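 also: tested at 20 µM; growth read once vehicle control cultures reached saturation at 30 °C; 1 = growth at the plate median or of vehicle wells; lower values mean less growth of the strain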
# Conditions: S. cerevisiae deletion strains, growth OD
# [1] = locus YAR019C, strain CDC15, hits give low values
# [2] = locus YBL105C, strain PKC1, hits give low values
# [3] = locus YBR135W, strain CKS1, hits give low values
# [4] = locus YBR136W, strain MEC1, hits give low values
# [5] = locus YBR160W, strain CDC28, hits give low values
# [6] = locus YDL017W, strain CDC7, hits give low values
# [7] = locus YDL028C, strain MPS1, hits give low values
# [8] = locus YDL101C, strain DUN1, hits give low values
# [9] = locus YDL108W, strain KIN28, hits give low values
# [10] = locus YDL132W, strain cdc53, hits give low values
# [11] = locus YDL214C, strain PRR2, hits give low values
# [12] = locus YDR052C, strain DBF4, hits give low values
# [13] = locus YDR054C, strain cdc34, hits give low values
# [14] = locus YDR226W, strain ADK1, hits give low values
# [15] = locus YDR477W, strain SNF1, hits give low values
# [16] = locus YER123W, strain YCK3, hits give low values
# [17] = locus YER133W, strain GLC7, hits give low values
# [18] = locus YFL009W, strain cdc4, hits give low values
# [19] = locus YFL029C, strain CAK1, hits give low values
# [20] = locus YFR003C, strain YPI1, hits give low values
# [21] = locus YFR019W, strain FAB1, hits give low values
# [22] = locus YFR028C, strain CDC14, hits give low values
# [23] = locus YGR040W, strain KSS1, hits give low values
# [24] = locus YGR052W, strain FMP48, hits give low values
# [25] = locus YGR092W, strain DBF2, hits give low values
# [26] = locus YHR030C, strain SLT2, hits give low values
# [27] = locus YHR079C, strain IRE1, hits give low values
# [28] = locus YHR082C, strain KSP1, hits give low values
# [29] = locus YHR205W, strain SCH9, hits give low values
# [30] = locus YIL147C, strain SLN1, hits give low values
# [31] = locus YJL095W, strain BCK1, hits give low values
# [32] = locus YJL128C, strain PBS2, hits give low values
# [33] = locus YJL157C, strain FAR1, hits give low values
# [34] = locus YJR016C, strain ILV3, hits give low values
# [35] = locus YJR066W, strain TOR1 (second series), hits give low values
# [36] = locus YJR066W, strain TOR1, hits give low values
# [37] = locus YKL048C, strain ELM1, hits give low values
# [38] = locus YKL067W, strain YNK1, hits give low values
# [39] = locus YKL101W, strain HSL1, hits give low values
# [40] = locus YKL193C, strain SDS22, hits give low values
# [41] = locus YKL203C, strain TOR2, hits give low values
# [42] = locus YLR113W, strain HOG1, hits give low values
# [43] = locus YLR133W, strain CKI1, hits give low values
# [44] = locus YLR403W, strain SFP1, hits give low values
# [45] = locus YML070W, strain DAK1, hits give low values
# [46] = locus YMR001C, strain CDC5, hits give low values
# [47] = locus YMR205C, strain PFK2 (second series), hits give low values
# [48] = locus YMR277W, strain FCP1, hits give low values
# [49] = locus YNL006W, strain LST8, hits give low values
# [50] = locus YNL020C, strain ARK1, hits give low values
# [51] = locus YNL161W, strain CBK1, hits give low values
# [52] = locus YNL183C, strain NPR1, hits give low values
# [53] = locus YNL207W, strain RIO2, hits give low values
# [54] = locus YNL222W, strain SSU72, hits give low values
# [55] = locus YNL307C, strain MCK1 (second series), hits give low values
# [56] = locus YOL078W, strain AVO1, hits give low values
# [57] = locus YOL136C, strain PFK27, hits give low values
# [58] = locus YOR061W, strain CKA2, hits give low values
# [59] = locus YOR119C, strain RIO1, hits give low values
# [60] = locus YOR231W, strain MKK1, hits give low values
# [61] = locus YOR329C, strain SCD5, hits give low values
# [62] = locus YPL031C, strain PHO85, hits give low values
# [63] = locus YPL153C, strain RAD53, hits give low values
# [64] = locus YPL204W, strain HRR25, hits give low values
# [65] = locus YPL209C, strain IPL1, hits give low values
# [66] = locus YPL256C, strain CLN2, hits give low values
# [67] = locus YPR025C, strain CCL1, hits give low values
# [68] = locus YPR106W, strain ISR1, hits give low values
# [69] = locus YPR111W, strain DBF20, hits give low values
# [70] = strain NNK1, hits give low values
# [71] = strain TSCII, hits give low values
structure (smiles),measurement,setting,value
Cc1onc(-c2c(Cl)cccc2Cl)c1C(=O)NC(C)(C)CC(C)(C)C,normalized growth,[1],0.998
same,normalized growth,[2],0.99
same,normalized growth,[3],0.991
same,normalized growth,[4],0.989
same,normalized growth,[5],0.997
same,normalized growth,[6],0.997
same,normalized growth,[7],0.976
same,normalized growth,[8],0.994
same,normalized growth,[9],0.983
same,normalized growth,[10],0.992
same,normalized growth,[11],0.945
same,normalized growth,[12],0.991
same,normalized growth,[13],0.995
same,normalized growth,[14],0.999
same,normalized growth,[15],0.977
same,normalized growth,[16],0.919
same,normalized growth,[17],0.97
same,normalized growth,[18],0.995
same,normalized growth,[19],0.998
same,normalized growth,[20],0.992
same,normalized growth,[21],0.972
same,normalized growth,[22],0.995
same,normalized growth,[23],0.956
same,normalized growth,[24],1.04
same,normalized growth,[25],0.969
same,normalized growth,[26],1.12
same,normalized growth,[27],1.05
same,normalized growth,[28],1.08
same,normalized growth,[29],0.955
same,normalized growth,[30],0.99
same,normalized growth,[31],1.07
same,normalized growth,[32],0.945
same,normalized growth,[33],0.953
same,normalized growth,[34],0.992
same,normalized growth,[35],0.951
same,normalized growth,[36],1.09
same,normalized growth,[37],0.982
same,normalized growth,[38],0.961
same,normalized growth,[39],0.953
same,normalized growth,[40],0.996
same,normalized growth,[41],1.04
same,normalized growth,[42],0.962
same,normalized growth,[43],0.965
same,normalized growth,[44],0.927
same,normalized growth,[45],0.932
same,normalized growth,[46],0.998
same,normalized growth,[47],0.966
same,normalized growth,[48],0.998
same,normalized growth,[49],0.988
same,normalized growth,[50],0.971
same,normalized growth,[51],0.995
same,normalized growth,[52],1.03
same,normalized growth,[53],0.991
same,normalized growth,[54],0.989
same,normalized growth,[55],1
same,normalized growth,[56],0.992
same,normalized growth,[57],0.95
same,normalized growth,[58],0.959
same,normalized growth,[59],0.992
same,normalized growth,[60],1.02
same,normalized growth,[61],0.994
same,normalized growth,[62],0.979
same,normalized growth,[63],0.964
same,normalized growth,[64],0.977
same,normalized growth,[65],0.993
same,normalized growth,[66],1.08
same,normalized growth,[67],0.992
same,normalized growth,[68],0.993
same,normalized growth,[69],0.989
same,normalized growth,[70],0.99
same,normalized growth,[71],0.995
Cc1cc(NC(=O)c2c(-c3c(Cl)cccc3Cl)noc2C)c([N+](=O)[O-])cc1C,normalized growth,"locus YAL013W, strain DEP1, hits give low values",1.01
same,normalized growth,"locus YBR229C, strain ROT2, hits give low values",1.01
same,normalized growth,[8],1.08
same,normalized growth,"locus YDR150W, strain NUM1, hits give low values",1.03
same,normalized growth,"locus YEL061C, strain CIN8, hits give low values",1
same,normalized growth,"locus YGR078C, strain PAC10, hits give low values",1.04
same,normalized growth,"locus YGR229C, strain SMI1, hits give low values",0.975
same,normalized growth,[26],1.02
same,normalized growth,"locus YHR087W, strain rtc3, hits give low values",0.969
same,normalized growth,"locus YJR043C, strain POL32, hits give low values",1.02
same,normalized growth,"locus YJR075W, strain HOC1, hits give low values",1
same,normalized growth,"locus YLR039C, strain RIC1, hits give low values",1.04
same,normalized growth,"locus YLR058C, strain SHM2 (second series), hits give low values",0.983
same,normalized growth,"locus YLR085C, strain ARP6, hits give low values",0.999
same,normalized growth,"locus YLR262C, strain YPT6, hits give low values",0.967
same,normalized growth,"locus YML094W, strain GIM5, hits give low values",0.992
same,normalized growth,"locus YMR219W, strain ESC1, hits give low values",0.992
same,normalized growth,"locus YMR263W, strain SAP30, hits give low values",1.04
same,normalized growth,"locus YNL153C, strain GIM3, hits give low values",1.04
same,normalized growth,"locus YNL298W, strain CLA4 (second series), hits give low values",1.04
same,normalized growth,"locus YNL322C, strain KRE1, hits give low values",0.981
same,normalized growth,"locus YNR030W, strain Alg12, hits give low values",0.975
same,normalized growth,"locus YOL006C, strain TOP1, hits give low values",0.987
same,normalized growth,"locus YPL055C, strain LGE1, hits give low values",0.996
same,normalized growth,"locus YPL241C, strain CIN2, hits give low values",1.01
same,normalized growth,"locus YPR135W, strain CTF4, hits give low values",0.995
CC(C)(C)c1ccc(C(=O)NNc2c(Cl)cccc2Cl)cc1,normalized growth,[1],0.977
same,normalized growth,[2],0.952
same,normalized growth,[3],0.948
same,normalized growth,[4],0.97
same,normalized growth,[5],0.958
same,normalized growth,[6],0.973
same,normalized growth,[7],0.98
same,normalized growth,[8],0.985
same,normalized growth,[9],0.965
same,normalized growth,[10],0.968
same,normalized growth,[11],0.9
same,normalized growth,[12],0.974
same,normalized growth,[13],0.981
same,normalized growth,[14],0.986
same,normalized growth,[15],0.948
same,normalized growth,[16],0.904
same,normalized growth,[17],0.939
same,normalized growth,[18],0.975
same,normalized growth,[19],0.978
same,normalized growth,[20],0.974
same,normalized growth,[21],0.933
same,normalized growth,[22],0.973
same,normalized growth,[23],0.918
same,normalized growth,[24],0.946
same,normalized growth,[25],0.894
same,normalized growth,[26],0.864
same,normalized growth,[27],0.885
same,normalized growth,[28],0.974
same,normalized growth,[29],0.86
same,normalized growth,[30],0.974
same,normalized growth,[31],0.898
same,normalized growth,[32],0.878
same,normalized growth,[33],0.88
same,normalized growth,[34],0.966
same,normalized growth,[35],0.868
same,normalized growth,[36],0.959
same,normalized growth,[37],0.954
same,normalized growth,[38],0.892
same,normalized growth,[39],0.89
same,normalized growth,[40],0.974
same,normalized growth,[41],1.01
same,normalized growth,[42],0.726 (active)
same,normalized growth,[43],0.89
same,normalized growth,[44],0.893
same,normalized growth,[45],0.862
same,normalized growth,[46],0.971
same,normalized growth,[47],0.888
same,normalized growth,[48],0.971
same,normalized growth,[49],0.978
same,normalized growth,[50],0.889
same,normalized growth,[51],0.981
same,normalized growth,[52],0.887
same,normalized growth,[53],0.974
same,normalized growth,[54],0.969
same,normalized growth,[55],0.902
same,normalized growth,[56],0.967
same,normalized growth,[57],0.85
same,normalized growth,[58],0.874
same,normalized growth,[59],0.985
same,normalized growth,[60],0.832
same,normalized growth,[61],0.981
same,normalized growth,[62],0.935
same,normalized growth,[63],0.92
same,normalized growth,[64],0.947
same,normalized growth,[65],0.968
same,normalized growth,[66],0.834 (active)
same,normalized growth,[67],0.962
same,normalized growth,[68],0.944
same,normalized growth,[69],0.995
same,normalized growth,[70],0.943
same,normalized growth,[71],0.972
